Here are results for 21 molecules from PubChem BioAssay AID651791 (National Center for Advancing Translational Sciences (NCATS), 2012).

Inconclusive results are not listed. The source made the active and inactive calls. Calls come from the whole dose curve; as a rule, active = well fitted inhibition curve with a large enough effect; inconclusive = small, poorly fitted or top-dose-only effect; inactive = no such curve, though single readings can be large or run the other way.
Potency is the fitted concentration of half-maximal effect.

This assay can be described thus: InCell qHTS Assay for Inhibitors of the mTORC1 Signaling Pathway in MEF (Tsc2-/-, p53-/-) Cells: Hit Validation.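 Note: phospho-S6 Ser235/236 signal normalized to propidium iodide cell count per well; nearly all actives have a fitted effect of over 75% in size.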 The following applies: phospho-rpS6 immunofluorescence, 24 h; activity change, negative = inhibition: at 38.3 µM (top of the series). In general terms: qHTS replaces the single test concentration by a dilution series.
As to `CCNc1nc2c(c(=O)[nH]c(=O)n2C)n1CC(O)COc1ccc(Cl)cc1Cl` (stereo unspecified), the activity change, negative = inhibition was -100%.
On to `FC(F)(F)c1cccc(Nc2nc3nonc3nc2Nc2ccc(Cl)cc2)c1`, for which the activity change, negative = inhibition was -100%.
On the same count and under the same terms, for `CCOC(=O)c1sc2ccccc2c1S(=O)(=O)Nc1ccc(CC)cc1` the value was -100%; for `COc1ccc(N2CCN(C(=O)C3CCCN(S(=O)(=O)c4ccc5c(c4)CCCN5C(C)=O)C3)CC2)cc1` (stereo unspecified), -100%.
Regarding `CCS(=O)(=O)c1oc(-c2ccc(F)cc2)nc1S(=O)(=O)c1ccccc1`, the Potency was 0.736 µM (active).
For `O=C(CN1C(=O)C(c2ccc(F)cc2)=NC12CCCCCC2)Nc1ccccc1Cl`, the activity change, negative = inhibition is -100%.
The same measure, in the same setting: then `Cc1cccc(NC(=O)c2c(NC(=O)C(F)(F)F)sc3c2CCCCC3)c1`, with -100%.
For `CCN(CC)c1ccc(NC(=O)CCS(=O)(=O)c2cccc3nsnc23)c(C)c1`, the activity change, negative = inhibition is -100%.
Turning to `CCS(=O)(=O)c1ncc(Cl)c(C(=O)NCc2ccccc2)n1`, the Potency was 10.4 µM (active).
In the case of `CCCCNC(=O)CSc1nc2nc(C)c(Cc3ccccc3C)c(C)n2n1`, the activity change, negative = inhibition was -100%.
On the same count and under the same terms, for `COc1ccc(NC(=O)CSc2nc3ccccc3nc2N2CCC(C)CC2)cc1` the value was -100%.
On the same count and under the same terms, then `O=C(CC(NCc1cccnc1)C(=O)O)Nc1ccc(O)cc1` (stereo unspecified), with -100%; and `Cc1cccc(C)c1Nc1sc(C(=O)c2ccccc2)c(N)c1S(=O)(=O)c1ccccc1`, with -100%.
For the molecule `O=C(CS(=O)(=O)c1cccc2nsnc12)NCc1ccc(Cl)cc1`, the activity change, negative = inhibition was -100%.
On to `CCc1ccc(S(=O)(=O)c2nnn(-c3ccc(F)cc3)c2N)cc1`, for which the activity change, negative = inhibition was -100%.
Same read-out and setting: for `Cc1ccc(C(C)C)c(OCC(=O)Nc2cc(-c3nc4ccccc4[nH]3)ccc2C)c1` the value was -100%; for `CCCN1C(=O)C(O)(CC(=O)c2ccc(CC)cc2)c2ccccc21` (stereo unspecified), -100%; for `COc1ccc(CNC(=O)C2CCN(c3nc4ccc(C)cc4[nH]3)CC2)cc1`, -100%.
Still for that read-out and setting: for `Cc1ccccc1CN1C(=O)C(O)(CC(=O)c2cccc(Br)c2)c2ccccc21` (stereo unspecified) the value was -100%.
Still for that read-out and setting: for `Cc1ccccc1NC(=O)c1c(NC(=O)C(F)(F)F)sc2c1CCCCC2` the value was -100%; for `Nc1nnc(SCC(=O)Nc2cccc(F)c2)s1`, -100%.
